Compound activity as filed in PubChem.
Sampled rows, rich in hits. Any-hit rate of the full collection: about 2.7%.
HIF-2a inh – HIF-2a inhibition; inhibition, % at 18.8 µM; actives 0.72% (n = 360,000); 786-0 RCC cells HIF-2a reporter, luciferase luminescence, overnight; AID 624352;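 active means inhibition of the luminescence signal of 40% or more relative to plate controls, in a single-dose primary screen at 18.75 µM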
KKLEB cytotox – CF airway cell cytotoxicity counter-screen. KKLEB CF airway cells viability, ATPlite luminescence, overnight; stronger effect = lower value; cells stimulated with P. aeruginosa culture filtrate. activity change (cytotoxicity), % at 5 µM. actives 0.36% (n = 360,000). AID 602141;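 active means corrected activity change at or below -50% at 5 µM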
Peg3 promoter – Peg3 promoter activity inhibition. HeLa PEG-Prom luciferase reporter, luminescence, overnight. inhibition, % at 20 µM. actives 1.7% (n = 360,000);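 active means inhibition of at least 50% at 20 µM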
Shn3 3UTR inh – inhibitors of Schnurri-3 3'UTR reporter in osteoblasts | Clone20 osteoblast Shn3 3'UTR firefly luciferase, 24 h | inhibition, % at 12.5 µM | actives 0.52% (n = 360,000);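 active means mean inhibition of at least 75% with every replicate also reaching 75%; inconclusive means mean inhibition at least 75% but some replicate below; inactive means mean inhibition below 75%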;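 further: 0% = median of neutral control wells and 100% = pilot-screen positive control compound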
CF NFkB inh – cystic fibrosis NF-kB activation inhibition. AID 588850. inhibition, % at 5 µM. KKLEB NF-kB-GFP reporter, PAF-induced, GFP fluorescence overnight. actives 0.86% (n = 360,000);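 active means at least 50% inhibition at 5 µM, scaled per plate between neutral and stimulator controls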;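 further: PAF is a Pseudomonas aeruginosa culture filtrate used as stimulus; plate controls were PAF-stimulated DMSO wells for no effect and unstimulated DMSO wells for full effect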
TRPM1 prom inh – MITF TRPM1 promoter inhibition in SK-MEL-5 cells. actives 0.83% (n = 330,000). SK-MEL-5 TRPM1 promoter luciferase, 24 h. inhibition, % at 12.5 µM;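 active means mean inhibition across replicates of 60% or more, whatever share of single replicates reaches that level; inconclusive means some that reach 60%, reason not given; inactive means mean inhibition across replicates below 60%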
* hit, by the source's call; ? = inconclusive; nt = no result shown.

SMILES	HIF-2a inh	KKLEB cytotox	Peg3 promoter	Shn3 3UTR inh	CF NFkB inh	TRPM1 prom inh
N=c1n(CCCOc2ccc(Br)cc2)c2ccccc2n1CC(N)=O	7	-11	60*	nt	0	-13
Cc1[nH]c2ccccc2c1C(=O)CCl	19	-4	93*	28	64*	?
COc1ccc(Oc2ccc(/C=C/C(=O)c3cccc(OC)c3)cc2[N+](=O)[O-])cc1	34	1	114*	-5	-28	1
O=C(NC1CC1)c1ccc(-c2nc3ccccc3s2)s1	47*	-66*	62*	76	-13	56
CCOc1cc(/C=C2\C(=O)ON=C2c2ccccc2)ccc1OC	12	2	38	64	-6	18
CCN1C(=O)/C(=C2\C=Cc3cc(C)ccc3N2CC)OC1=S	-60	1	-44	-19	-1	-4
COCCN(Cc1ccc(C)cc1)C(=O)[C@H]1O[C@@H](n2ccc(=O)[nH]c2=O)[C@H](O)[C@@H]1O	13	-3	10	53	-29	nt
CSc1ccc(CNC(=O)C2CCC(=O)N(CCc3ccc(Cl)cc3)C2)cc1 (stereo unspecified)	3	-5	4	3	-18	nt
COc1ccc(CNC(=O)C(c2cccs2)N(Cc2ccco2)C(=O)Cc2cccs2)cc1 (stereo unspecified)	5	-10	57*	8	4	-7
NNc1nc2c(-c3ccc(Cl)cc3)nnn2c2ccccc12	-265	-2	-251	-92	-35	-40
Fc1ccccc1COc1ccc(Br)cc1CNCc1ccncc1	28	10	56*	17	8	1
COc1ccc(NC(=O)c2cc(-c3ccncc3)nc3ccc(Br)cc23)cc1OC	12	-11	94*	46	-12	49
CCC(CC)C(=O)N(C)c1c(C)nc2c(OCc3ccc(C(F)(F)F)cc3)cccn12	3	-18	20	-1	14	nt
COc1ccc(C2=Nn3c([n+](C)c4ccccc43)SC2)cc1	14	-24	7	82	15	59
COc1ccc(Cl)cc1N/C(N)=N/c1nc(CSc2ccc(C)cc2)cc(=O)[nH]1	-12	-14	4	80*	8	3
CC(C)C[C@H]1CNC(=S)N1CC1CCN(CC2CCC(C(C)(C)C)CC2)CC1 (stereo partly specified)	-13	-3	37	93*	19	31
O=C(CCNC(=O)c1ccc([N+](=O)[O-])cc1)Nc1cc(C(F)(F)F)ccc1N1CCOCC1	9	-3	3	6	-1	nt
Cc1ccc(S(=O)c2snnc2C)cc1 (stereo unspecified)	20	-13	8	-3	8	17
CCNc1nc(N)c(C(=O)c2ccc(Cl)s2)s1	-300	6	-260	-82	55*	-44
C/C(=C\c1ccc(N)cc1)c1nc2ccccc2[nH]1	-227	-8	-306	-94	-14	-85
Cc1ccc(Nc2nc3c(c(=O)[nH]2)CCCC3)cc1	-259	4	-176	-31	-5	-34
Oc1ccc(CN2CCN(Cc3ccccc3)CC2)c2cccnc12	14	-4	-25	35	-10	28
O=S(=O)(CCSc1ccccn1)c1nc2ccccc2s1	17	-35	60*	13	32	11
CC(=O)N1c2ccccc2Sc2ccc3ccccc3c21	21	13	17	-11	-20	nt
O=C(NCc1ccccc1)c1sc(=S)n2c1[nH]c(=O)c1ccccc12	-9	-19	14	-17	51*	-16
SMILES	HIF-2a inh	KKLEB cytotox	Peg3 promoter	Shn3 3UTR inh	CF NFkB inh	TRPM1 prom inh
COc1ccc(CN2C(=O)CN(S(C)(=O)=O)CC2(C)C(=O)NC(C)C)cc1 (stereo unspecified)	6	nt	nt	nt	nt	nt
Cc1ccc(C)c(NC(=O)C(Sc2nc3ccccc3c(=O)n2CC(C)C)c2ccccc2)c1 (stereo unspecified)	-6	-93*	57*	70	105*	8
O=C1[C@@H](c2ccccc2)CC[C@@H]2C=CC[C@H]3CCN1[C@@H]32	0	nt	nt	nt	nt	nt
O=C1NC[C@H](CCCCN2C[C@H](Cc3ccc(O)cc3)N(CCc3ccc(O)cc3)C(=O)C2=O)N(CC2CCCCC2)C1=O	1	nt	nt	nt	nt	nt
O=C(c1cc(-c2cccs2)on1)N1CCN(C(c2ccccc2)c2ccccc2)CC1	28	-6	7	44	7	68*
Cc1ccc(C#CC[N+]2(CC#Cc3ccc(C)cc3)CCCCC2)cc1	13	-24	97*	76	35	70*
Cc1ccc(NS(=O)(=O)c2ccc3c(c2)n(C)c(=O)n3C)cc1C	31	4	27	30	-13	14
O=S1(=O)CC(N2CCC(Cc3ccccc3)CC2)CN1C1CCCCC1 (stereo unspecified)	9	6	32	12	-12	nt
C=CCC[C@H](Cc1ccc(F)cc1)C(=O)OC[C@@H](Cc1c[nH]c2ccccc12)NC(=O)[C@H](CC=C)CC(=O)N(CCO)Cc1ccccc1	-10	-12	64*	?	14	17
C=CC(=O)Nc1ccc(CN2C(=O)N(c3c(Cl)c(OC)cc(OC)c3Cl)Cc3cnc(NCCCCN(CC)CC)nc32)cc1	32	-35	52*	50	34	2
C#CCN(C[C@@H]1[C@@H](OC(=O)NC2CC2)[C@@H](OC(=O)NC2CC2)CN(C(=O)OC(C)C)N1C(=O)OC(C)C)S(=O)(=O)c1ccc(C)cc1	20	8	-30	-9	14	nt
O=C1C(=Cc2ccncc2)CCCc2ccccc21	12	12	17	32	25	nt
O=c1cc(N=Nc2ccc(Cl)cc2)[nH]c(=O)[nH]1	14	-7	111*	65	68*	0
Cc1ccc(-c2csc3nc(SCC(N)=O)n(Cc4ccccc4)c(=O)c23)cc1	7	-6	53*	-3	-8	-1
CC1(C)CC(=O)C=C(c2ccc(-c3cccc4c3sc3ccccc34)cc2)C1=O	-126	-9	-50	10	16	nt
CCOC(=O)C1=C(COC(=O)c2ccc([N+](=O)[O-])s2)NC(=O)NC1C (stereo unspecified)	-10	16	-7	8	3	62*
Cc1occc1C(=O)N/N=C/c1c(O)ccc2ccccc12	-150	-4	-34	65	19	39
CCc1nc2ccc(C(=O)NCCCn3ccnc3)cn2c1N(CC)CCOC	8	6	5	1	-12	nt
Cc1[nH]n(-c2ccccc2)c(=O)c1N=Nc1ccccc1O	-137	-4	-7	85*	17	44
COc1ccccc1N(CC(=O)NCCSCc1cccc(C)c1)S(=O)(=O)c1ccccc1	29	-22	61*	22	34	13
CC(=O)c1cccc(-c2ccnc3c2CC(C(=O)Nc2ccc(F)c(Cl)c2)O3)c1 (stereo unspecified)	-2	6	33	28	-27	nt
CCSc1nsc(NC(=O)Nc2ccccc2F)n1	-343	-20	-217	10	-8	-14
